TDP1 block: inhibitors of human tyrosyl-DNA phosphodiesterase TDP1 | Q9NUW8 | recombinant TDP1, AlphaScreen DNA substrate cleavage | Potency, µM (doses to about 130 µM), for inactives: at the highest dose activity change, negative = inhibition, most hits filed as inhibitors | hit rate 0.28% among 350,000 | AID 485290; also: nearly all actives have a fitted effect of over 40% in size
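Here, a 5' biotin and 3' phosphotyrosine-FITC DNA oligonucleotide reports Tdp1 activity: intact substrate bridges AlphaScreen beads, while cleavage leaves a 3' phosphate and drops signal. All incubations at room temperature.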
RECQ1 helicase: inhibitors of human RECQ1 DNA helicase; P46063; RECQ1 DNA unwinding, red fluorescence kinetic read; Potency, µM (highest dose often 57.3 µM), for the others: top-dose activity, negative = inhibition, hits mostly inhibitors; hit rate 0.54% among 240,000; AID 2549;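 also: plate controls were vehicle for no effect and no enzyme for full effect; nearly all actives have a fitted effect of over 30% in size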
Target sequence (P46063 whole entry, looked up): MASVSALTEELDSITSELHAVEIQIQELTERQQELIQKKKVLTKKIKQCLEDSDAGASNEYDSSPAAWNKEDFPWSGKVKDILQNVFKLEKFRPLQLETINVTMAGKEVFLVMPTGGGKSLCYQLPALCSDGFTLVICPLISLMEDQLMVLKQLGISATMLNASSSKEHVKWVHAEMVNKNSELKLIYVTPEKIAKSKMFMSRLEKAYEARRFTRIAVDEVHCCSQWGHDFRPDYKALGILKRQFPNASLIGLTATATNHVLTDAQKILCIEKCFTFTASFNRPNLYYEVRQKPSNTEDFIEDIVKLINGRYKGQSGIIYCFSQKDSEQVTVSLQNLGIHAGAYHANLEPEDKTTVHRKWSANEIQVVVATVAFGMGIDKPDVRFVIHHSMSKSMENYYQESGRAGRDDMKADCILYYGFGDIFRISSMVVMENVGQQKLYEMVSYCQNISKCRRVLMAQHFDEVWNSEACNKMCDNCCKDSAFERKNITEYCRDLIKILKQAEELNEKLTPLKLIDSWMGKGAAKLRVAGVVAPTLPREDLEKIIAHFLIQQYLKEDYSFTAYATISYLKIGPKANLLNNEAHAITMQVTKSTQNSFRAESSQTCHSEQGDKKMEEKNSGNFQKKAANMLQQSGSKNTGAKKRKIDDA
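50 nM RECQ1T1 preincubated 15 min with compound in Tris pH 8.0 buffer with MgCl2, DTT, Tween-20 and 2.5 ug/ml poly(dI-dC); started with 200 nM TAMRA/BHQ-2 forked duplex and 2 mM ATP. Unwinding read as fluorescence (525/598 nm), two reads 2 h apart.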
APEX1 inh: APE1 (human) endonuclease inhibition | P27695 | recombinant APE1, TAMRA/BHQ-2 abasic DNA cleavage fluorescence | Potency, µM (doses to about 65.8 µM), without a hit: top-dose activity change, negative = inhibition, hits mostly inhibitors | hit rate 0.35% among 350,000;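 also: plate controls were vehicle for no effect and reference inhibitor for full effect; nearly all actives have a fitted effect of over 55% in size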
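Activity was derived from the fluorescence gain between first and third kinetic reads (60 s intervals, ex 525/em 598 nm) after 50 nM THF-abasic TAMRA/BHQ-2 duplex was added to 0.75 nM APE1 preincubated 15 min with compound.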
L3MBTL1 block: inhibitors of human L3MBTL1. AlphaScreen L3MBTL1–H3K9me1 peptide binding. AID 485360. hit rate 0.66% among 230,000. Q9Y468. Potency, µM (titrated, usually from 57.1 µM), for inactives: at the highest dose activity, negative = inhibition, hits mostly inhibitors; also: nearly all actives have a fitted effect of over 60% in size
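AlphaScreen assay: L3MBTL1 (50 nM final) was preincubated 30 min at room temperature with biotinylated H3(1-15)K9me1 peptide (75 nM final), then 30 min with library compounds; streptavidin donor and nickel chelate acceptor beads (10 ug/mL final) added, 30 min dark.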
JMJD2E inh: blocks human JMJD2E demethylase activity; hit rate 1.6% among 230,000; Potency, µM (top dose mostly 57.1 µM), without a hit: top-dose activity change, negative = inhibition, most hits filed as inhibitors; JMJD2E catalytic domain, FDH-coupled NADH fluorescence (FDH is formaldehyde dehydrogenase);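 also: 0% = wells with enzyme and -100% = buffer wells without enzyme; nearly all actives have a fitted effect of over 50% in size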
BLM inh: Bloom syndrome helicase (human) inhibition | hit rate 0.2% among 350,000 | Potency, µM (top dose mostly 56.1 µM), for inactives: top-dose activity change, negative = inhibition, actives largely listed as inhibitors | AID 2528 | recombinant BLM DNA unwinding, fluorescence dequenching;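 also: plate controls were vehicle for no effect and no enzyme for full effect; nearly all actives have a fitted effect of over 35% in size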
Numbers without * were called inactive; i = inactive; ? = inconclusive; · = no result shown; ! = not confirmed by another sample; [ ] = another dose, or the depositor's remark. The entries come from a sample that favours hits as a whole. Unless noted, calls follow the shape of the dose curve; as a rule, active = well fitted curve in the direction sought with a large enough effect; inconclusive = small, poorly fitted or top-dose-only effect, or another doubt; inactive = no such curve, though single readings can be large; an effect the other way counts as inactive or inconclusive. Unless noted, % is scaled to controls: 0 for no effect and ±100 for the full control effect; potency is read from the fitted curve at half-maximal effect.

SMILES	TDP1 block	RECQ1 helicase	APEX1 inh	L3MBTL1 block	JMJD2E inh	BLM inh
COc1ccc(NCc2ccc([N+](=O)[O-])s2)c(OC)c1	12%	-6%	?	?	10µM*	-3%
O=C(NNC(=O)c1cccs1)c1ccc(F)cc1	2%	·	-17%	·	·	-4%
CC(=O)OC[C@]12CC[C@H]3[C@@](C)(CC[C@H]4C(C)(C)CCC[C@]34C)[C@@H]1C[C@@H](C1=CC(=O)O[C@@H]1OC(C)=O)O2	1%	·	6%	-4%	·	·
S=C(Nc1ccc(Cl)cc1)Nc1cccc2cnccc12	0%	-7%	6%	0%	14µM*	-17%
Cc1cc(C)c(N(Cc2ccccc2)S(=O)(=O)c2ccc(OCCNC(=O)c3cc4ccccc4o3)cc2)c(C(=O)NO)c1	19%	-5%	-10%	·	·	-9%
O=[N+]([O-])c1cc(Cl)c2cccnc2c1O	8%	i	-12%	32µM*	13µM*	1%
CN=c1scc(-c2cccs2)n1/N=C/c1ccc(O)c(O)c1O	8%	6.3µM*	6.3µM*	14µM*	14µM*	-18%
CCOc1ccccc1OCCOCCOc1ccccc1[N+](=O)[O-]	-3%	-1%	-5%	11%	-4%	-3%
CC(/C=C/c1ccco1)=N/NC(=O)CNc1ccccc1C	4%	-5%	3%	·	-4%	-12%
Cc1cccc(NC(=O)CNC(=O)Cn2ncc(Cl)c(Cl)c2=O)c1C	14µM*	·	?	32µM*	·	·
COC(=O)CCCC1=CC2=C(c3ccccc3)C(=O)C(C)(OC(=O)C3CCCC3)C(=O)C2=CN1C1CCCC1 (centres undefined)	6%[21 µM]	15%[11.5 µM]	-5%[12.4 µM]	·	-12%	-12%[12.4 µM]
Cc1ccc(S(=O)(=O)n2c3ccccc3c3nnc(C(=O)c4ccccc4)nc32)cc1	13%[21 µM]	0%[11.5 µM]	-3%[12.4 µM]	·	·	-8%[12.4 µM]
CCOC(=O)Cc1cc(=O)n2[nH]c(-c3ccccc3)c(-c3ccccc3)c2n1	10%	-6%	10%	7%[11.4 µM]	?	-18%
Cc1cc(/C=C2/NC(=O)N(Cc3ccccc3F)C2=O)c(C)n1C(C)C	8%	-1%	-7%	-10%	18µM*	-5%
COC1=C(Nc2ccc(OC)cc2)C(=O)c2ccccc2C1=O	12%	i	4%	28µM*	4µM*	-11%
CCc1ccc(OCc2nnc(-c3ccccc3Br)o2)cc1	50µM*	·	14%	43%	·	·
N#Cc1c(-c2cccc(C(F)(F)F)c2)no[n+]1[O-]	·	·	-8%	·	·	·
CCOc1ccccc1N(CC)C(=O)c1cc2c(=O)n(CC)c3ccccc3c2s1	5%	·	·	·	·	-10%
NCCCC[C@H](NC(=O)[C@H](CCCN=C(N)N)NC(=O)[C@H](CO)NC(=O)[C@H](CCCN=C(N)N)NC(=O)[C@@H](N)Cc1ccc(O)cc1)C(=O)N[C@@H](Cc1ccc(O)cc1)C(=O)N[C@@H](CO)C(=O)N[C@@H](CO)C(=O)N[C@@H](Cc1c[nH]c2ccccc12)C(=O)N[C@@H](Cc1ccc(O)cc1)C(=O)O	11%	-10%	-5%	·	·	6%
COc1ccc(N2Cc3cccc(C(=O)Nc4cc(C)cc(C)c4)c3C2=O)cc1	-6%	·	·	·	·	-16%
S=c1[nH]nc(-c2cc(-c3ccccc3)n[nH]2)n1/N=C/c1cccc(Cl)c1	35µM*	?	-5%	-25%	?	-20%
Cc1ccc(S(=O)(=O)NC(=O)Nc2ccc(F)c(F)c2)cc1	4%	·	-1%	·	·	-2%
O=C(N/N=C/c1cc(Br)c(Br)o1)c1cc2ccccc2o1	50µM*	·	?	·	·	-9%
N#Cc1nc(Nc2ccc(Br)cc2)nc(NC2CCCC2)n1	-2%	·	·	·	·	·
CCc1ccc(CN(Cc2cn[nH]c2-c2ccc(OC)cc2)C(=O)Nc2cc(Cl)ccc2OC)cc1	0%	·	·	·	·	-4%
SMILES	TDP1 block	RECQ1 helicase	APEX1 inh	L3MBTL1 block	JMJD2E inh	BLM inh
C=C1C=C(C(F)F)n2ncc(C(=O)NCc3ccccc3C(F)(F)F)c2N1	·	·	-28%	·	·	·
CCn1c(C)cc(/C=C2\NC(=O)N(CC(=O)Nc3ccc(F)cc3)C2=O)c1C	4%	3%	31%	-23%	?	-4%
Cc1cccc(N=C2NC(=O)S/C2=C\c2ccco2)c1	0%	-5%	?	?	-27%	-21%
N#Cc1nc(Nc2ccc(C(F)(F)F)cc2)nc(NC2CCCC2)n1	0%	·	·	·	·	·
CCC1CN(C(=O)N2CCC(C(=O)NCCc3ccc(OC)cc3OC)CC2)c2cc(C)ccc2O1 (centres undefined)	1%	·	·	·	·	-7%
CCOC(=O)Nc1ccc(OCc2nnc3c4ccccc4c(C)nn23)cc1	1%	-7%	2%	2%	-4%	-4%
CCSc1nnc(NC(=O)C2CC=CCC2C(=O)O)s1 (centres undefined)	56µM*	1%	?	?	1%	0%
Fc1ccc(NC(=S)Nc2cccc3cnccc23)cc1	1%	i	-8%	-17%	-14%	22µM*
c1ccc(CNCc2nnc(-c3cc4ccccc4[nH]3)o2)cc1	0%	·	·	·	·	·
CCOC(=O)c1ccc2c(c1)N(C(CC)C(=O)Nc1ccccc1OC)C(=O)c1ccccc1S2 (centres undefined)	1%	·	·	·	·	-7%
C=CCc1cccc(/C=N/NC(=O)c2ccccc2OC)c1O	5%	-6%	-6%	·	32µM*	-6%
COCc1ccc(O)c2ncccc12	8%	-1%	0%	·	10µM*	-1%
COc1cc(O)c2c(c1)C(=O)c1cc(C)cc(O)c1C2=O	10%[56.1 µM]	0%	-7%	·	?	1%
COc1ccc(OC)c(C2CC(=O)N3CN(c4ccccc4F)CSC3=C2C#N)c1 (centres undefined)	10%	14%	?	·	2.2µM*	7%
CCOC(=O)c1sc(NC(=O)C2CC=CCC2C(=O)O)nc1C (centres undefined)	22µM*	0%	?	-15%[11.4 µM]	3%	-1%
CCOC(=O)[C@H](Cc1ccc(O)cc1)NC(=O)c1ccccc1	13%	-8%	-1%	·	·	2%
COc1ccc(OC)c(C2CC(=O)N3CN(c4cccc(Cl)c4C)CSC3=C2C#N)c1 (centres undefined)	5%	-5%	1%	·	?	-6%
COc1ccccc1-c1cc(-c2ccc(O)cc2)nc(N)c1C#N	·	·	27µM*	·	·	32µM*
CC#CCN1c2ccccc2[C@]23C[C@@H](C(=O)OC)N(S(=O)(=O)c4ccc(C#N)cc4)C2=NC(C(=O)OC)=C(C(=O)OC)[C@H]13	8%[12.3 µM]	1%[11.5 µM]	-1%[12.4 µM]	·	-3%[11.4 µM]	1%[12.4 µM]
C/C(=N\Nc1ccc(Cl)c(C(=O)O)c1)c1ccc[nH]1	?	-13%	?	28µM*	-10%	-3%
Cc1ccc(C)c(S(=O)(=O)N(C)Cc2cccs2)c1	79µM*	·	29%	144%	·	·

High-throughput results deposited in PubChem by National Center for Advancing Translational Sciences (NCATS).
